{"source": "PubChem BioAssay (Tox21)", "note": "Records with an inconclusive call do not appear. Active and inactive are the calls of the source. Calls come from the whole dose curve; as a rule, active = well fitted cell-killing curve with a large enough effect in the repeat runs; inconclusive = weak or mixed curves; inactive = flat fitted curve, though single readings scatter. Where a SMILES comes first, the peptide text is derived from it. % is set by controls: 0 for no effect and ±100 for the full control effect."}
{"experiment": "qHTS RealTime-Glo MT Cell Viability Assay in HepG2 cells - 32 hour (AID 1224877); note: nearly all actives have a fitted effect of over 55% in size", "conditions": "RealTime-Glo luminescence; series mostly up to 76.8 µM", "description": "U.S. Tox21 Program National Center for Advancing Translational Sciences [NCATS] NIH Chemical Genomics Center [NCGC] U.S. Environmental Protection Agency [EPA] National Institutes of Environmental Health Sciences [NIEHS] National Toxicology Program [NTP] U.S. Food and Drug Administration [FDA] Tox21 Assay Overview: Measure of cell viability is critical in the cell-base assay. Analysis of cell viability is necessary for the characterization of cell responses to cytotoxic drugs and environmental stress. A RealTime-Glo MT Cell Viability Assay to monitor cell viability in real time of continues cell culture during 40 hours of compound treatment was used to screen Tox21 10K library compounds in HepG2 cells. The RealTime-Glo MT Cell Viability Assay is a nonlytic, homogeneous, bioluminescent method to measure cell viability in real time using a simple, plate-based method. The assay involves adding NanoLuc luciferase and a cell-permeant prosubstrate to cells in culture. Viable cells reduce the proprietary prosubstrate to generate a substrate for NanoLuc luciferase. This substrate diffuses from cells into the surrounding culture medium, where it is rapidly used by the NanoLuc Enzyme to produce a luminescent signal. The signal correlates with the number of viable cells, making the assay well suited for cytotoxicity studies.\nTox21 Assay Protocol Summary: The mixture of HepG2 cell suspension and reagents were dispensed at 600cells/6 ul/well in 1536-well tissue culture treated black solid bottom plates using a Multidrop dispenser. After the assay plates were incubated at a 37 C/5% CO2 incubator for 5 hours, 23 nL of compounds dissolved in DMSO, positive and negative controls was transferred to the assay plate by a pintool work station. The plates were incubated at 37 C for 40 hours. The luminescence intensity were measured at 0h, 8h, 16h, 24h, 32h and 40h time points using ViewLux plate reader during compound treatment."}
{"smiles": "Fc1ccccc1", "outcome": "inactive"}
{"smiles": "CN(C)CCOC(=O)C(c1ccccc1)C1(O)CCCC1", "note": "(stereo not given)", "outcome": "inactive"}
{"smiles": "[O-][n+]1cccc(/C(Cl)=N/OC[C@@H](O)CN2CCCCC2)c1", "outcome": "inactive"}
{"smiles": "CN1C[C@@H]2C[C@H]1CN2c1cc2c(cc1F)c(=O)c(C(=O)O)cn2C1CC1", "activity change, negative = cytotoxic": "4.04% [at 15.8 µM] (inactive)"}
{"smiles": "CC(=O)N[C@@H](CO)C(=O)N[C@@H](CC(=O)O)C(=O)N[C@@H](CCCCN)C(=O)N1CCC[C@H]1C(=O)O", "note": "(Ac-SDKP-OH)", "outcome": "inactive"}
{"smiles": "CCC[C@@H]1C[C@@H](C(=O)N[C@@H]([C@H]2O[C@H](SC)[C@H](O)[C@@H](O)[C@H]2O)[C@@H](C)O)N(C)C1", "outcome": "inactive"}
{"smiles": "C[C@@H](O)C(=O)O", "outcome": "inactive"}
{"smiles": "Cc1ccnc(N)c1", "outcome": "inactive"}
{"smiles": "CC1(C)CC(OC(=O)CCCCCCCCC(=O)OC2CC(C)(C)NC(C)(C)C2)CC(C)(C)N1", "activity change, negative = cytotoxic": "3.56% [at 15.8 µM] (inactive)"}
{"smiles": "O=C(CCCCC(=O)Nc1c(I)cc(I)c(C(=O)O)c1I)Nc1c(I)cc(I)c(C(=O)O)c1I", "outcome": "inactive"}
{"smiles": "CC1CCc2c(N3CCC(O)CC3)c(F)cc3c(=O)c(C(=O)O)cn1c23", "note": "(stereo not given)", "outcome": "inactive"}
{"smiles": "CC(S)C(C)S", "note": "(stereo not given)", "outcome": "inactive"}
{"smiles": "CCCCCCC1(C)CCC(=O)O1", "note": "(stereo not given)", "outcome": "inactive"}
{"smiles": "CC(=O)C(C)O", "note": "(stereo not given)", "outcome": "inactive"}
{"smiles": "COc1c2occc2c(OC)c2c(=O)cc(C)oc12", "outcome": "inactive"}
{"smiles": "C=C(C)c1cccc(C(C)(C)N=C=O)c1", "outcome": "inactive"}
{"smiles": "CCCC(=O)Nc1ccc(OCC(O)CNC(C)C)c(C(C)=O)c1", "note": "(stereo not given)", "outcome": "inactive"}
{"smiles": "CCO[Si](CC)(OCC)OCC", "outcome": "inactive"}
{"smiles": "O=C(Cn1ccnc1[N+](=O)[O-])NCc1ccccc1", "outcome": "inactive"}
{"smiles": "N#Cc1ccccc1O", "outcome": "inactive"}
{"smiles": "C#CCN[C@@H]1CCc2ccccc21", "outcome": "inactive"}
{"smiles": "CC(C)[C@H]1CC[C@H](C)C[C@@H]1O", "outcome": "inactive"}
{"smiles": "O=C(Cl)c1ccccc1[N+](=O)[O-]", "outcome": "inactive"}
{"smiles": "CC(=O)CCC1=C(C)CCCC1(C)C", "outcome": "inactive"}
{"smiles": "O=C(O)CONC(=O)c1ccccc1", "outcome": "inactive"}
{"smiles": "CCC(C)C(=O)OCCc1ccccc1", "note": "(stereo not given)", "outcome": "inactive"}
{"smiles": "O/N=C/C=N/O", "outcome": "inactive"}
{"smiles": "O=NN(CCCl)C(=O)NC1CCCCC1", "outcome": "inactive"}
{"smiles": "Cc1cccc(Cl)c1", "outcome": "inactive"}
{"smiles": "CCN1CCCC1CN", "note": "(stereo not given)", "outcome": "inactive"}
{"smiles": "C/C=C(\\C)C(C)=O", "outcome": "inactive"}
{"smiles": "Cc1cc(C)c(C(=O)O)c(C)c1", "outcome": "inactive"}
{"smiles": "CC(O)CC(C)O", "note": "(stereo not given)", "outcome": "inactive"}
{"smiles": "CC(C)(CO)C(O)C(=O)NCCCO", "note": "(stereo not given)", "outcome": "inactive"}
{"smiles": "COC(=O)CCCCC(=O)O", "outcome": "inactive"}
{"smiles": "O=[N+]([O-])c1c(Cl)cc(Cl)cc1Cl", "outcome": "inactive"}
{"smiles": "CC(C)NCC(O)c1ccc2ccccc2c1", "note": "(stereo not given)", "outcome": "inactive"}
{"smiles": "c1ccc(-c2nn[nH]n2)cc1", "outcome": "inactive"}
{"smiles": "N[C@@H](Cc1ccc(O)cc1)C(=O)O", "activity change, negative = cytotoxic": "-0.0666% [at 6.97 µM] (inactive)"}
{"smiles": "CC1c2ccccc2CN1NC(=O)c1ccc(Cl)c(S(N)(=O)=O)c1", "note": "(stereo not given)", "outcome": "inactive"}
